From PubChem BioAssay
Calls of active or inactive are those of the source.

Columns and labels:
[1] = optical density shifts of acrAB sulA E. coli – strain DRC41, OD650, 48 h, E. coli filamentation inducer project, primary screen (AID 1152); details: higher = more signal, called active from +8 up or from −8 down;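 further: E. coli MC1000 strain DRC41 lacking acrAB efflux pump and sulA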
[2] = probe aLefty1 binding on compound microarray – biochemical, small-molecule microarray, 635/667 nm fluorescence, primary screen (AID 1153); details: higher = more signal;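 further: score merges spot fluorescence with signal-to-noise ratio from the scanned slide images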
[3] = plasmodial surface anion channel blockers, osmotic lysis – cell-based, P. falciparum Indochina, OD700, 1 h, primary screen (AID 1154); details: P. falciparum Indochina infected RBC osmotic lysis, higher = more signal, called active from +8 up or from −8 down
[4] = plasmodial surface anion channel blockers, osmotic lysis – cell-based, P. falciparum Indochina, OD700, 2 h, primary screen (AID 1155);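 further: lysis reports solute entry through the parasite surface anion channel PSAC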; details: P. falciparum Indochina infected erythrocytes, higher = more signal, called active from +8 up or from −8 down
[5] = changes in parasitized red cell lysis, either direction – P. falciparum Indochina, OD700, 3 h, PSAC antagonist project, primary screen (AID 1156); details: P. falciparum-infected erythrocytes, osmotic lysis, higher = more signal, called active from +8 up or from −8 down
[6] = plasmodial surface anion channel blockers, osmotic lysis – cell-based, P. falciparum Indochina, OD700, 18 h, primary screen (AID 1157); details: P. falciparum Indochina infected erythrocytes, osmotic lysis OD700, 18 h; higher = more signal, called active from +8 up or from −8 down
[7] = S6 kinase pathway phospho-S6 level changes – cell-based, A549, cytoblot, luminescence, serum-stimulated, primary screen (AID 1158); details: 5 h, higher = more signal;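 further: serum-stimulated A549 lung adenocarcinoma cells; signal is phosphorylated S6 detected by cytoblot immunostaining with HRP secondary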
[8] = target: NADPH oxidase 2 (Homo sapiens) (UniProt P04839); experiment: compounds shifting NOX2 Amplex Red fluorescence – cell-based, HEK293-NOX2, PMA-stimulated, NOX inhibitor project, primary screen (AID 1159); details: 45 min, higher = more signal, called active from +8 up or from −8 down; further: test concentration not given here
[9] = target: NADPH oxidase 4 (Homo sapiens) (UniProt Q9NPH5); experiment: compounds shifting NOX4 Amplex Red fluorescence – cell-based, HEK293-NOX4, tetracycline-induced, NOX inhibitor project, primary screen (AID 1160); details: HEK293-NOX4, Amplex Red H2O2 fluorescence, 45 min; higher = more signal, called active from +8 up or from −8 down
[10] = target: NADPH oxidase 5 (Homo sapiens) (UniProt Q96PH1); experiment: compounds shifting NOX5 Amplex Red fluorescence – cell-based, HEK293-NOX5, NOX inhibitor project, primary screen (AID 1161); details: HEK293-NOX5, ionomycin, 45 min, higher = more signal
Chain of NADPH oxidase 5 (Homo sapiens) (Q96PH1 whole entry, looked up): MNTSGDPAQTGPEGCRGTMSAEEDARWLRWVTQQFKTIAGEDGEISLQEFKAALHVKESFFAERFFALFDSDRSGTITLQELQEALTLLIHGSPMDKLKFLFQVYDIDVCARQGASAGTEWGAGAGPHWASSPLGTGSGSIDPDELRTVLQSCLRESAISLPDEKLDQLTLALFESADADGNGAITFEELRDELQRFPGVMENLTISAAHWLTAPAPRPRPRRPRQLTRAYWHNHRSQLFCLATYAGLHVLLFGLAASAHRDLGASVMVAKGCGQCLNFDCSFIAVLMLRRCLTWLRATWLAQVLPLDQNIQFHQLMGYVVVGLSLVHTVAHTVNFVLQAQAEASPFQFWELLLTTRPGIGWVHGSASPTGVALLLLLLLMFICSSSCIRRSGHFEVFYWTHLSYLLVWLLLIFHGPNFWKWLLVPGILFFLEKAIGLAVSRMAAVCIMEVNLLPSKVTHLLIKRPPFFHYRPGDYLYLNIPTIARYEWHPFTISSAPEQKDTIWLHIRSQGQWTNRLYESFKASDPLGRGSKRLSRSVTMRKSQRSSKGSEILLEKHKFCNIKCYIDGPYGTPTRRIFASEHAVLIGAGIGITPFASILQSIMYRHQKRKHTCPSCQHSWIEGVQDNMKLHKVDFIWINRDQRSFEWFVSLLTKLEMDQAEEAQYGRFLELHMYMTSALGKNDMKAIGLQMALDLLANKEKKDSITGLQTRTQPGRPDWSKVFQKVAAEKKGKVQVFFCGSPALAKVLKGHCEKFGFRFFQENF

Chain of NADPH oxidase 4 (Homo sapiens) (Q9NPH5 whole entry, looked up): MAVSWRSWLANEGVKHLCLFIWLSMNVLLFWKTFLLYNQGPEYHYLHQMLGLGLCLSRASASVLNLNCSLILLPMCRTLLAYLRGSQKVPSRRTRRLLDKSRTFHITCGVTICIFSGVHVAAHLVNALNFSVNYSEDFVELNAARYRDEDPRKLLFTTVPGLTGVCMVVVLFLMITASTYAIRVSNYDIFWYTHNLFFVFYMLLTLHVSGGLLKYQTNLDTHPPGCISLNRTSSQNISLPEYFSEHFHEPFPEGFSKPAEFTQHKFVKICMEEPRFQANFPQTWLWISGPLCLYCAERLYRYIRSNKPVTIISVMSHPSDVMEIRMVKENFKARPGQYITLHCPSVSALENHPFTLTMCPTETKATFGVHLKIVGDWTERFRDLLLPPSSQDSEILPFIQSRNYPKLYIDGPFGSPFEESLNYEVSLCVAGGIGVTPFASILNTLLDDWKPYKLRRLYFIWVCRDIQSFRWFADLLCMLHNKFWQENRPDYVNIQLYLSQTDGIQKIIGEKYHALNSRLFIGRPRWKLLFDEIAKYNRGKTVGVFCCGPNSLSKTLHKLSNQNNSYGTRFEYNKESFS
Chain of NADPH oxidase 2 (Homo sapiens) (P04839 whole entry, looked up): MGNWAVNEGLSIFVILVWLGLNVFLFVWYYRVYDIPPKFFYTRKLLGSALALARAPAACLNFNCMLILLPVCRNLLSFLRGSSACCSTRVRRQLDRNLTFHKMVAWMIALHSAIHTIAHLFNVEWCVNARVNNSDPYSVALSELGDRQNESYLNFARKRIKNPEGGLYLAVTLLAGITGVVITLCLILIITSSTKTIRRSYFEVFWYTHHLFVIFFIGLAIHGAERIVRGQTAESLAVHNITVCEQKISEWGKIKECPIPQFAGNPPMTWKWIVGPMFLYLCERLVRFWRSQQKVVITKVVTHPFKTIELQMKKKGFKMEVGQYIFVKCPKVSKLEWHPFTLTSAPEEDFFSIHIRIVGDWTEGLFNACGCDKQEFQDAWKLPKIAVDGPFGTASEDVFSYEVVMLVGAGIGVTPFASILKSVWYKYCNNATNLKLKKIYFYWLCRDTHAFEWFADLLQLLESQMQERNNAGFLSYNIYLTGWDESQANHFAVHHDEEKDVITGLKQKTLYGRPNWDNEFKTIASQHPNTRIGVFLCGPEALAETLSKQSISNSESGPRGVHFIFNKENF

Compound	z-score [1]	composite z-score [2]	z-score [3]	z-score [4]	z-score [5]	z-score [6]	z-score [7]	z-score [8]	z-score [9]	z-score [10]
Cc1ccc(S[C@]2(C(=O)NCc3ccccc3)CC(=O)N(Cc3ccccc3Cl)[C@@H]2c2ccc(CO)cc2)cc1	-0.71 (inactive)	-0.0536	3.22 (inactive)	0.328 (inactive)	2.98 (inactive)	0.254 (inactive)	-0.121	-0.703 (inactive)	-0.666 (inactive)	-0.778
CC(C)Cc1ccc(CN2CC[C@@H](NC(=O)c3ccccc3)C2)cc1	-0.55 (inactive)	-0.147	1.57 (inactive)	1.11 (inactive)	1.23 (inactive)	0.33 (inactive)	0.0681	-0.29 (inactive)	-0.413 (inactive)	-2.41
O=C(CS)NCCCCCCNC(=O)[C@H]1C[C@H]2C(=O)NCC(=O)N2[C@H]1c1cccc(OCCO)c1	0.838 (inactive)	0.0797	2.16 (inactive)	-0.151 (inactive)	-1.92 (inactive)	-1.36 (inactive)	0.21	2.14 (inactive)	1.22 (inactive)	0.769
COCCCNC(=O)[C@@]1(Cc2ccccc2I)c2ccccc2C(=O)N(C2CCCCC2)[C@H]1c1ccc(CO)cc1	0.0773 (inactive)	0.293	8.09 (active)	0.695 (inactive)	2.44 (inactive)	0.623 (inactive)	0.453	0.392 (inactive)	-1.2 (inactive)	-3.06
CO[C@H]1O[C@H](CO)[C@@H](OC(=O)Nc2cccc(F)c2)[C@H](OC(=O)c2cc3ccccc3[nH]2)[C@H]1OC(=O)c1cc2ccccc2[nH]1	0.378 (inactive)	-0.0412	0.694 (inactive)	-1.02 (inactive)	-0.0952 (inactive)	-0.908 (inactive)	2.06	-2.38 (inactive)	-0.453 (inactive)	-3.81
Cc1ccc(S[C@]2(C(=O)NC(C)C)CC(=O)N(Cc3ccccc3)[C@@H]2c2ccc(CO)cc2)cc1	1.33 (inactive)	0.082	1.66 (inactive)	-0.709 (inactive)	-0.379 (inactive)	-0.581 (inactive)	1.46	-0.101 (inactive)	0.0692 (inactive)	-0.771
C=CC[C@@]1(C(=O)NCCCOC)N=C(c2ccc(OCCCO)cc2)O[C@@H]1c1ccccc1CN=[N+]=[N-]	1.14 (inactive)	0.607	22.3 (active)	2.5 (inactive)	0.493 (inactive)	-1.34 (inactive)	0.812	-0.477 (inactive)	0.648 (inactive)	-0.274
COc1ccc([Si](C)(C)[C@H]2[C@H](CC(=O)N(CCO)Cc3ccccc3)O[C@@]3(C(=O)N(c4ccccc4)c4ccccc43)[C@@H]2C)cc1	-0.79 (inactive)	-0.0603	26.5 (active)	12.9 (active)	0.495 (inactive)	2.04 (inactive)	0.297	-0.0743 (inactive)	0.689 (inactive)	-1.65
COc1ccc(CCNC(=O)[C@@H]2c3ccccc3C(=O)N(C(C)C)[C@H]2c2ccc(CO)cc2)cc1	1.73 (inactive)	-0.27	3.24 (inactive)	0.785 (inactive)	1.3 (inactive)	0.376 (inactive)	0.307	-0.219 (inactive)	0.821 (inactive)	0.338
C=CCNC(=O)[C@H]1[C@@H]2C(=O)O[C@@H](c3ccccc3)[C@@H](c3ccccc3)N2[C@@H](c2ccc(O)cc2)[C@]12C(=O)Nc1ccc(C#CCC(C(=O)OC)C(=O)OC)cc12	0.824 (inactive)	-0.188	8.47 (active)	1.51 (inactive)	0.416 (inactive)	0.432 (inactive)	0.0591	1.82 (inactive)	0.194 (inactive)	1.93
COc1cc(Cc2cc3c(c(-c4ccccc4)n2)[Si](C(C)C)(C(C)C)OC3)cc(OC)c1OC	0.752 (inactive)	0.0299	1.62 (inactive)	0.702 (inactive)	0.84 (inactive)	0.332 (inactive)	0.159	1.04 (inactive)	0.424 (inactive)	0.0407
CC[C@@H](O[Si](C#C[Si](C(C)C)(C(C)C)C(C)C)(C(C)C)C(C)C)c1cn([C@H](C)c2ccccc2)nn1	0.854 (inactive)	-0.0601	0.4 (inactive)	0.209 (inactive)	-0.969 (inactive)	0.582 (inactive)	-0.711	-0.0103 (inactive)	-0.507 (inactive)	0.0572
CO[C@H]1O[C@H](CO)[C@@H](OC(=O)Nc2cccc(F)c2)[C@H](OC(=O)Nc2ccc3c(c2)OCO3)[C@@H]1OC(=O)Nc1ccc2c(c1)OCO2	-0.727 (inactive)	0.37	12 (active)	2.05 (inactive)	1.16 (inactive)	1.18 (inactive)	0.296	-3.87 (inactive)	-1.07 (inactive)	-1.81
